The results in this text go back to PubChem BioAssay (NCI).

Among the test systems are HCT-15 colon; HT29 colon; SNB-75 CNS; SNB-19 CNS; U251 CNS; PC-3 prostate; SK-MEL-5 melanoma; UACC-62 melanoma; LOX IMVI melanoma; SK-MEL-28 melanoma; SK-MEL-2 melanoma; EKVX NSCLC; SN12C renal; UO-31 renal; TK-10 renal; ACHN renal; CAKI-1 renal; A498 renal; CCRF-CEM leukemia; MOLT-4 leukemia.
What all share (experiment): NCI-60 one-dose screen, 48 h (100 = growth as untreated, 0 = no growth, -100 = all killed)
Holding throughout (conditions): 10 µM

This is part of a sample that, as a whole, favours compounds with a hit. Of some 83,000 tested, about 20% had one in any assay.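 In brief: 96-well plates, 48 h treatment, single concentration, percent growth endpoint.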 A number with no mark means an inactive call. Activity calls are given as the source filed them. The calls were made as follows: active = growth percent below 10; inactive = the rest.

Take `Cc1ccc(C(C)C)cc1NC(=O)c1ccccc1N(C)C`: the growth is 76.6% in the assay with HCT-15 colon; 74.6% in the assay on HT29 colon; 112% with SNB-75 CNS; 93% in the assay with SNB-19 CNS; 87.6% in the assay on U251 CNS; 73.7% in the assay on PC-3 prostate. Also, the growth was 86.8% in the assay with SK-MEL-5 melanoma; 63.1% in the assay on UACC-62 melanoma; 86.8% in the assay with LOX IMVI melanoma; 92.9% in the assay on SK-MEL-28 melanoma; 86.8% with SK-MEL-2 melanoma; 81.1% with EKVX NSCLC. The growth is 88.1% in the assay on SN12C renal; 76.4% in the assay on UO-31 renal; 90.2% with TK-10 renal; 88.4% in the assay on ACHN renal; 70.6% in the assay with CAKI-1 renal; 100% in the assay with A498 renal. The growth in the assay on CCRF-CEM leukemia is 80.1%.

`CC(=O)c1ccc(NC(=O)NCn2c(=O)[nH]c3ccccc3c2=O)cc1`: the growth in the assay with HCT-15 colon was 101%; in the assay with HT29 colon, 105%; with SNB-75 CNS it was 99.9%; in the assay on SNB-19 CNS, 90.4%; with U251 CNS it was 86.7%; with PC-3 prostate it was 86.9%. Also, the growth in the assay with SK-MEL-5 melanoma was 96.8%; in the assay on UACC-62 melanoma, 81.1%; in the assay on LOX IMVI melanoma, 92.8%; in the assay with SK-MEL-28 melanoma it was 103%; in the assay on SK-MEL-2 melanoma, 106%; in the assay with EKVX NSCLC it was 92.5%. The growth in the assay on SN12C renal is 94.2%; in the assay on UO-31 renal it was 73.7%; with TK-10 renal, 105%; in the assay on ACHN renal, 99.2%; in the assay on CAKI-1 renal, 91.2%; in the assay with A498 renal it was 98.1%. Also, in the assay on CCRF-CEM leukemia, the growth is 91.6%.

Turning to `CC(C)NC(=O)c1cc(-c2ccc(NC(=O)Nc3ccc(N4CCN(C)CC4)c(C(F)(F)F)c3)cc2)nc2cccnc12`, the growth with HCT-15 colon was -89.6% (active); in the assay on HT29 colon, -86.6% (active); in the assay on SNB-75 CNS, -96.2% (active); in the assay on SNB-19 CNS it was -93.2% (active); in the assay on U251 CNS it was -86.2% (active); with PC-3 prostate, -72.9% (active). Also, the growth is -100% (active) in the assay on SK-MEL-5 melanoma; -97.1% (active) in the assay on UACC-62 melanoma; -99.2% (active) in the assay on LOX IMVI melanoma; -99.3% (active) in the assay on SK-MEL-28 melanoma; -81.9% (active) in the assay with SK-MEL-2 melanoma; -92.4% (active) with EKVX NSCLC. In addition, the growth in the assay on SN12C renal is -92.9% (active); in the assay with UO-31 renal, -97.4% (active); in the assay on TK-10 renal, -93.6% (active); with ACHN renal, -100% (active); in the assay with CAKI-1 renal it was -93.6% (active); in the assay with A498 renal, -97.7% (active). In addition, the growth in the assay with CCRF-CEM leukemia is -43.6% (active).

On to `COC1CC(Cn2cc(COc3ccc4ccc(=O)oc4c3)nn2)C(OCc2ccccc2)C(OCc2ccccc2)C1OCc1ccccc1` (stereo not drawn), for which the growth with HCT-15 colon is 88.9%; in the assay on HT29 colon, 108%; in the assay on SNB-75 CNS, 92.5%; in the assay on SNB-19 CNS it was 95.1%; with U251 CNS it was 100%; in the assay with PC-3 prostate, 92.7%. Also, the growth in the assay with SK-MEL-5 melanoma was 83.2%; in the assay with UACC-62 melanoma, 82.6%; in the assay on LOX IMVI melanoma, 99.4%; with SK-MEL-28 melanoma it was 105%; with SK-MEL-2 melanoma it was 114%; in the assay with EKVX NSCLC, 90.7%. In addition, the growth is 106% in the assay with SN12C renal; 71.7% with UO-31 renal; 110% with TK-10 renal; 105% with ACHN renal; 84% in the assay on CAKI-1 renal; 116% in the assay with A498 renal. The growth in the assay with CCRF-CEM leukemia is 87%.

`Cc1ccc(S(=O)(=O)c2nc(-c3ccccc3)oc2S(=O)(=O)CC(=O)N2CCCC2)cc1`: the growth in the assay on HCT-15 colon was -78.2% (active); in the assay on HT29 colon, -81.7% (active); with SNB-75 CNS, 14.7%; in the assay with SNB-19 CNS, 68.2%; with U251 CNS, -77.5% (active); in the assay with PC-3 prostate, 4.7% (active). In addition, the growth in the assay with SK-MEL-5 melanoma was 26.5%; in the assay with UACC-62 melanoma it was -85.4% (active); in the assay with LOX IMVI melanoma it was -91.3% (active); in the assay on SK-MEL-28 melanoma, -100% (active); in the assay on SK-MEL-2 melanoma it was -50.6% (active); in the assay with EKVX NSCLC it was 5.22% (active). Moreover, the growth with SN12C renal was -85% (active); in the assay on UO-31 renal, -100% (active); in the assay on TK-10 renal it was -99.7% (active); in the assay with ACHN renal, -100% (active); in the assay with CAKI-1 renal it was -100% (active); in the assay with A498 renal, 90.1%. In addition, the growth in the assay on CCRF-CEM leukemia is -64.4% (active).

Turning to `CN1CCN(c2ccc(Nc3nc(N4CCN(S(=O)(=O)c5ccc(Cl)cc5)CC4)c4sccc4n3)cc2)CC1`, the growth in the assay on HCT-15 colon was -78.6% (active); in the assay on HT29 colon, -51.3% (active); with SNB-75 CNS, 67.1%; with SNB-19 CNS it was 28.4%; with U251 CNS it was -85.2% (active); in the assay on PC-3 prostate, 28.5%. Also, the growth is -100% (active) in the assay with SK-MEL-5 melanoma; -90.3% (active) in the assay on UACC-62 melanoma; -90.1% (active) in the assay on LOX IMVI melanoma; -98.6% (active) with SK-MEL-28 melanoma; 79.4% in the assay on SK-MEL-2 melanoma; 62.1% in the assay with EKVX NSCLC. Further, the growth in the assay on SN12C renal was 91.9%; with UO-31 renal it was 64.2%; with TK-10 renal, 85.9%; in the assay on ACHN renal, -64.4% (active); with CAKI-1 renal, 7.7% (active); with A498 renal, 125%. In the assay on CCRF-CEM leukemia, the growth is 1.87% (active).

Turning to `CN1CCN(c2ccc(Nc3nc(NCCCNC(=O)C4CCCCC4)c4sccc4n3)cc2)CC1`, the growth in the assay on HCT-15 colon is 2.76% (active); with HT29 colon it was -1.75% (active); with SNB-75 CNS, 62.9%; in the assay on SNB-19 CNS, 77.3%; with U251 CNS, 17.1%; in the assay on PC-3 prostate, 50.6%. Further, the growth in the assay with SK-MEL-5 melanoma was 22.3%; in the assay on UACC-62 melanoma, 48.5%; in the assay on LOX IMVI melanoma, 10.2%; in the assay with SK-MEL-28 melanoma, -81.3% (active); with SK-MEL-2 melanoma it was 102%; with EKVX NSCLC, 67.3%. Further, the growth is 70.6% in the assay on SN12C renal; 62.4% in the assay with UO-31 renal; 99.4% in the assay on TK-10 renal; 36.2% with ACHN renal; 57.2% in the assay on CAKI-1 renal; 144% with A498 renal. Besides, the growth with CCRF-CEM leukemia was 18%.

In the case of `N#Cc1c(Cl)nc(SCc2ccc(F)cc2)nc1-c1ccc(F)cc1`, the growth in the assay on HCT-15 colon is 87%; in the assay with HT29 colon, 66.6%; in the assay with SNB-75 CNS, 123%; with SNB-19 CNS it was 98%; with U251 CNS, 92.8%; in the assay on PC-3 prostate, 91.1%. In addition, the growth in the assay with SK-MEL-5 melanoma is 86.2%; with UACC-62 melanoma, 86%; in the assay with LOX IMVI melanoma it was 90.2%; in the assay on SK-MEL-28 melanoma, 104%; in the assay with SK-MEL-2 melanoma it was 97.9%; in the assay with EKVX NSCLC, 89.1%. Also, the growth was 80.9% with SN12C renal; 87.1% in the assay on UO-31 renal; 98.2% with TK-10 renal; 99.5% in the assay on ACHN renal; 94.9% in the assay on CAKI-1 renal; 115% in the assay on A498 renal. For the same compound, the growth in the assay on CCRF-CEM leukemia was 86.7%; in the assay on MOLT-4 leukemia, 80.6%.
